# KCNQ2 block = rat KCNQ2 potassium channel inhibitors, primary screen, cell-based, CHO-K1, FluxOR thallium flux, B-score | 20 min; active compounds read low | 310,000 compounds, 1.1% hits | AID 2156, 2009 | B-score at 10 µM;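 active = fluorescence ratio B-score at most minus 3 library SDs, with starting brightness B-score within 2 library SDs, cut at about -5.5 in these data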
# Target sequence (O88943 whole entry, looked up): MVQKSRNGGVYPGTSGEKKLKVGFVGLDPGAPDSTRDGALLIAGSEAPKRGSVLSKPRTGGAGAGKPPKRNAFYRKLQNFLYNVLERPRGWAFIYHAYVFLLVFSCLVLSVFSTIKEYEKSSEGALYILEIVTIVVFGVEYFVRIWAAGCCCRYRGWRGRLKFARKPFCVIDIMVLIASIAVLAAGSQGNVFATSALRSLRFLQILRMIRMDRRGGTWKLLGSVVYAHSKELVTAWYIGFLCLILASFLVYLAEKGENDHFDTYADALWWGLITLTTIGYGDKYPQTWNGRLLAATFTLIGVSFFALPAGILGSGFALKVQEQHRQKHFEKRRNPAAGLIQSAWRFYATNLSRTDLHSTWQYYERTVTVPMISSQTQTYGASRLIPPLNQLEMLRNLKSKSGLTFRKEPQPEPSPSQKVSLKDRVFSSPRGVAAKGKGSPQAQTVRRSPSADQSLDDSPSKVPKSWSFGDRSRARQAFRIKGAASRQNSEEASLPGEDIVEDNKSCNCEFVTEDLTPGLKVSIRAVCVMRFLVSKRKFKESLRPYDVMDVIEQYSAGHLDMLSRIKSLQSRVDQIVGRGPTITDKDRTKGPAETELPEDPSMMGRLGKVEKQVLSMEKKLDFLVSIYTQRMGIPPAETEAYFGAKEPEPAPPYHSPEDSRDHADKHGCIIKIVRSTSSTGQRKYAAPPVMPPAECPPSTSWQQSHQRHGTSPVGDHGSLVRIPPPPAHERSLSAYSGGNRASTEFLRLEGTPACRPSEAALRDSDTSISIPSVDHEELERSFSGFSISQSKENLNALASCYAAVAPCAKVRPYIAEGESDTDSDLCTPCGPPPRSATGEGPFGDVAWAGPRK
# KCNQ2 pot = potentiators of rat KCNQ2 potassium channel. Potassium voltage-gated channel subfamily KQT member 2 (Rattus norvegicus), O88943. CHO-K1 KCNQ2, FluxOR thallium flux fluorescence; active compounds read high. B-score at 10 µM. 310,000 compounds, 0.54% hits. AID 2239, 2010;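 active = fluorescence ratio B-score at least 3 SD of library B-scores, with initial fluorescence B-score within 3 of them, cut at about 5.3 in these data; same plate scores as AID 2156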;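 note: B-score of peak minus minimum over baseline fluorescence ratio after K+ and Tl+ stimulus; positive B-score means potentiation of KCNQ2 with more thallium influx and brighter signal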
# Starred values were filed as active, the others as inactive; i = inactive; · = no result given. Shown are actives, neighbours in structure and some others; about 1.6% of the full set was active somewhere.
SMILES,KCNQ2 block,KCNQ2 pot
O=S(=O)(c1ccccc1Cl)N1CCC(O)(c2ccc3c(c2)OCO3)CC1,i,·
CNC(=O)c1sccc1SCc1ccc(Cl)cc1Cl,i,·
O/N=C\c1ccccc1Oc1ccc(F)cc1,i,·
Clc1ccc(Cc2nnc(-c3ccccc3Br)o2)cc1,-5.89*,-5.89
Cc1ccc(N/C(N)=N/c2nc(C)cc(C)n2)cc1,i,0.74
CCC(C)n1c(=S)[nH]c2c(sc3ccc([N+](=O)[O-])cc32)c1=O (centres undefined),i,25.1*
Cn1nc(-c2ccc(N3CCN(CCO)CC3)c([N+](=O)[O-])c2)c2ccccc2c1=O,i,·
COC(=O)c1cc(OC)c(OC)cc1NC(=S)N1CCN(c2ccccc2)CC1,i,·
C/C(=N\Nc1nc(N2CCCCC2)nc(N2CCOCC2)n1)c1cccs1,-7.62*,-7.62
COc1ccc(Br)cc1CNC(=O)c1ccc2c(c1)N(C)CCS2,-6.38*,-6.38
COc1ccc(-c2cc(C(F)F)n3ncc(C(=O)N4CCc5ccccc5C4)c3n2)cc1,i,·
CC(Oc1cccc(Cl)c1)C(=O)Nc1ccccc1C(=O)N1CCCCC1 (centres undefined),i,·
CC(C)N=c1cc2n(-c3ccc(Cl)cc3)c3ccccc3nc-2cc1Nc1ccc(Cl)cc1,-7.95*,-7.95
NC(N)=NS(=O)(=O)c1ccc(NC(=S)NC(=O)c2ccc(Br)cc2)cc1,i,1.38
CCc1ccc2c(CN3CCN(S(=O)(=O)c4ccc5c(c4)OCCO5)CC3)cc(=O)oc2c1,i,0.46
CC(C)c1ccc(-c2cc(C(=O)N3CCOCC3)c3cc(Br)ccc3n2)cc1,-6*,-6
Cc1ccc(S(=O)(=O)N(C)C)cc1NC(=O)C(C)OC(=O)/C=C/c1cccs1 (centres undefined),i,·
COc1ccc(N2C(=O)C(CC(=O)Nc3ccccc3)N(Cc3ccccn3)C2=S)cc1 (centres undefined),i,·
CCOc1cc(CNn2cnnc2)cc(Br)c1OCC(=O)NC(C)(C)C,i,0.87
Cc1nc(C)n(CC(C)C(=O)N2CCN(S(=O)(=O)c3ccc(Cl)cc3)CC2)n1 (centres undefined),i,·
CCN(CC)S(=O)(=O)c1ccc(N2CCOCC2)c(NC(=O)COc2ccc(Cl)cc2)c1,-6.56*,-6.56
Cc1ccc(-n2c(SC3CCOC3=O)nc3ccccc3c2=O)cc1 (centres undefined),i,·
O=C(CSc1ccc(F)cc1)NC12CC3CC(CC(C3)C1)C2,i,·
CC1(C)CC(=O)c2cnc(N3CCc4ccccc4C3)nc2C1,i,1.19
O=C(CN(C1CCCCC1)S(=O)(=O)c1ccccc1)N1CCCC1,i,·
SMILES,KCNQ2 block,KCNQ2 pot
COc1ccc(CCNC(=O)Cc2c(Cl)cccc2Cl)cc1,i,0.18
COc1ccc([N+](=O)[O-])cc1/C=N/NC(=O)CNC(=O)c1cccc(F)c1,i,·
Cc1ccc(O)c(C(CC(=O)NC(C)C)c2ccccc2)c1 (centres undefined),i,0.44
CCOC(=O)C(Cc1ccccc1)(Cc1ccccc1)C(C)=O,-6.44*,-6.44
COc1ccccc1N1CCN(/N=C\c2sccc2C)CC1,-6.19*,-6.19
O=C(O)c1ccc(N=Nc2c(O)[nH]c3ccc(Br)cc23)cc1,i,2.3
C/C(=C/CCC(C)C1CCC2(C)C3CCC4C(C)(C)C(=O)CCC4(C)C3=CCC12C)C(=O)O (centres undefined),i,1.57
CCN(CC)CCNc1nc(-c2ccccc2)nnc1C(F)(F)F,i,9.04*
O=C(COC(=O)c1cccc(S(=O)(=O)N2CCCC2)c1)Nc1ccccc1,i,1.61
CC(C)CC(=O)NC(=S)Nc1cc(C(F)(F)F)ccc1N1CCOCC1,i,·
Cc1ccc(S(=O)(=O)N(C)c2c(C)ccc(S(=O)(=O)N3CCN(C)CC3)c2C)cc1,i,·
COc1ccc(C(CCN2CCOCC2)c2c(O)cc(OC)cc2OC)cc1 (centres undefined),i,0.49
Cc1ccccc1OCCC(=O)Nc1cc(S(=O)(=O)N2CCOCC2)ccc1OC(C)C,i,0.1
O=C(c1ccsc1)N1CCCC(N2CCOCC2)C1 (centres undefined),i,0.67
Cc1cccc(-n2c(SCC(N)=O)nc3c(c2=O)C2(CCCC2)Cc2ccccc2-3)c1,-6.76*,-6.76
Cc1nc(NC(=O)CSc2ccccc2N)sc1C,i,0.44
Cc1cccc(N(O)C(=O)Nc2cccc(Cl)c2)c1,i,4.67
Oc1ccc(O)c(Cc2nc3ccccc3s2)c1,-5.56*,-5.56
Cc1cc(-c2n[nH]c(=S)n2/N=C/C(Cl)=C/c2ccccc2)n[nH]1,i,·
Cc1ccc2oc(C(=O)N3CCN(c4cccc(C)n4)CC3)c(C)c2c1,-8.08*,-8.08
O=C(Nc1ccccc1F)c1cc(-c2ccco2)nc2ccccc12,i,0.04
O=C(c1ccc(OCCN2CCCCC2)cc1)c1c(-c2ccc(O)cc2)sc2cc(O)ccc12,-5.98*,-5.98
Cc1cc(Nc2ccccc2)nc(NCc2ccccc2)n1,-6.2*,-6.2
CC(=O)Nc1ccc(NC(=O)c2ccc(COc3ccccc3Br)o2)cc1,i,0.53
COc1ccc2nc(-n3c(C)ccc3C)sc2c1,i,0.47
SMILES,KCNQ2 block,KCNQ2 pot
O=c1ccc2cc3c([nH]c4ccc(Br)cc43)oc-2c1O,i,9.65*
CN1CCN(c2nc(-c3cccnc3)nc3ccccc23)CC1,i,1.67
Cc1ccc(N(CC(=O)N2CCN(Cc3ccccc3)CC2)S(C)(=O)=O)cc1C,i,·
COc1ccc(CCNC(=O)c2cc(C(=O)c3cc(C)ccc3O)cn(CCc3ccc(OC)cc3)c2=O)cc1,-7.27*,-7.27
COc1cccc(-c2cc3nc4c(c(N5CCC6(CC5)OCCO6)n3n2)CCC4)c1,-7.01*,-7.01
COCCn1c(SCC(=O)N2CCCc3ccccc32)nc2ccccc2c1=O,-6.72*,-6.72
CCN1CCc2c(C#N)c(N3CCCCC3)nc(N3CCOCC3)c2C1,i,·
O=c1cc(CSc2nnnn2-c2ccccc2)[nH]c2[nH]n(-c3ccccc3)c(=O)c12,i,1.32
Cn1c(CNc2ccc(Cl)cc2)nc2ccccc21,i,·
CC1=Nc2ccc(Br)cc2C(c2ccccc2)N1CC(=O)NN (centres undefined),i,1.65
O=C(NCc1cccnc1)c1ccc(-c2cc(Cl)ccc2Cl)o1,-6.8*,-6.8
O=C(c1ccc2c(c1)OCO2)N(Cc1ccco1)C1(C(=O)NC2CCCCC2)CCCCC1,-7.31*,-7.31
COc1ccccc1CNC(=O)c1csc2c1CCCC2,-6.46*,-6.46
C=CCNC(=O)NC(=O)COC(=O)/C(C#N)=C/c1ccc(OC)cc1,i,1.41
Cc1ccc2nc(C)cc(C(=O)OCC(=O)Nc3cccnc3Cl)c2c1,i,·
COc1ccc(C)cc1Nc1n[n+](-c2ccccc2)c(-c2ccc(OC)c(OC)c2OC)s1,i,·
Cc1cc(C(=O)NCCc2ccc(S(N)(=O)=O)cc2)c(C)o1,i,0.62
CCc1ccc(NC(=O)CSCCO)cc1,i,0.6
CCOC(=O)/C(C(=O)Nc1ccc(Cl)cc1Cl)=C1/NC(C)(C)Cc2ccccc21,-6.3*,-6.3
Cc1ccc(C(=O)NCC(c2ccco2)N2CCOCC2)cc1 (centres undefined),i,1.56
Cc1cc(/C=C(/C#N)c2cccc(F)c2)c(C)n1-c1cccnc1,-8*,-8
O=C(Nc1cccc(Cl)c1N1CCCC1)c1ccc(Br)o1,-7.9*,-7.9
Nn1c(SC/C=C/c2ccccc2)nnc1-c1ccncc1,i,·
